# Records with an inconclusive call do not appear. Values without a mark were called inactive. Active and inactive are the calls of the source. The call rests on the fitted dose curve; in most records, active means well fitted cell-killing curve with a large enough effect; inconclusive means small, poorly fitted or top-dose-only effect, or effect the other way; inactive means no such curve, though single readings can be large or run the other way.
# Experiments:
# [1] = Quantitative High-Throughput drug screen in 47 multiple myeloma cell lines against the NCATS MIPE library collection: SKMM1_PLB cell viability assay (AID 1919863); details: SKMM1 myeloma viability, CellTiter-Glo ATP, 48 h; viability: active compounds read low; further: nearly all actives have a fitted effect of over 35% in size
# In short: (§1)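 Myeloma cells (500/well) treated with MIPE 4.0 compounds for 48 h at 37 °C, 5% CO2. Viability read as ATP via CellTiter-Glo luminescence after 5 min at RT; DMSO-only wells = 100%, media-only = 0% viability.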
# [2] = Quantitative High-Throughput drug screen in 47 multiple myeloma cell lines against the NCATS MIPE library collection: XG1_PLB cell viability assay (AID 1919866); further: nearly all actives have a fitted effect of over 35% in size
# In short: as §1
# [3] = Quantitative High-Throughput drug screen in 47 multiple myeloma cell lines against the NCATS MIPE library collection: VP6_DJ cell viability assay (AID 1919867); further: nearly all actives have a fitted effect of over 40% in size
# In short: as §1
# [4] = Quantitative High-Throughput drug screen in 47 multiple myeloma cell lines against the NCATS MIPE library collection: RPMI8226_ATCC cell viability assay (AID 1919871); further: nearly all actives have a fitted effect of over 30% in size
# In short: as §1
# [5] = Quantitative High-Throughput drug screen in 47 multiple myeloma cell lines against the NCATS MIPE library collection: OPM2_DSMZ cell viability assay (AID 1919872); further: nearly all actives have a fitted effect of over 30% in size
# In short: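 qHTS of the MIPE 4.0 collection: 500 myeloma cells/well, 48 h drug exposure at 37C in 5% CO2, then CellTiter-Glo for 5 min at room temperature before luminescence reading.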
# [6] = Quantitative High-Throughput drug screen in 47 multiple myeloma cell lines against the NCATS MIPE library collection: XG6_PLB cell viability assay (AID 1919865); further: nearly all actives have a fitted effect of over 40% in size
# In short: as §1
# [7] = Quantitative High-Throughput drug screen in 47 multiple myeloma cell lines against the NCATS MIPE library collection: PCM6_Riken cell viability assay (AID 1919870); further: nearly all actives have a fitted effect of over 30% in size
# In short: as §1
# [8] = Quantitative High-Throughput drug screen in 47 multiple myeloma cell lines against the NCATS MIPE library collection: U266_ATCC cell viability assay (AID 1919864); further: nearly all actives have a fitted effect of over 35% in size
# In short: as §1
# [9] = Quantitative High-Throughput drug screen in 47 multiple myeloma cell lines against the NCATS MIPE library collection: PE2_PLB cell viability assay (AID 1919869); further: nearly all actives have a fitted effect of over 35% in size
# In short: as §1
# [10] = Quantitative High-Throughput drug screen in 47 multiple myeloma cell lines against the NCATS MIPE library collection: UTMC2_PLB cell viability assay (AID 1919868); details: CellTiter-Glo ATP luminescence, 48 h; viability (% of DMSO control): at 45.8 µM (top of the series); further: nearly all actives have a fitted effect of over 55% in size
# In short: as §1
# Potency means the concentration at half of the fitted maximal effect.
smiles,measurement,setting,value
CCOc1cc(N2CCC(O)CC2)ccc1Nc1ncc2c(n1)N(C)c1ccccc1C(=O)N2C,Potency,[1],11.8 µM (active)
same,Potency,[2],5.9 µM (active)
same,Potency,[3],2.09 µM (active)
same,Potency,[4],20.9 µM (active)
same,Potency,[5],13.2 µM (active)
Cc1cc(SCc2sc(-c3ccc(C(F)(F)F)cc3)nc2C)ccc1OCC(=O)O,Potency,[1],16.6 µM (active)
same,Potency,[6],inactive
same,Potency,[7],inactive
same,Potency,[4],14.8 µM (active)
same,Potency,[5],inactive
CCOc1ccc(Cc2cc([C@@H]3O[C@H](CO)[C@@H](O)[C@H](O)[C@@H]3O)ccc2Cl)cc1,Potency,[8],inactive
same,Potency,[6],3.32 µM (active)
same,Potency,[3],16.6 µM (active)
same,Potency,[4],inactive
same,Potency,[5],inactive
O=C(Nc1ccc(F)c(C(F)(F)F)c1)Nc1nnc(-c2ccncc2)s1,Potency,[1],8.33 µM (active)
same,Potency,[3],4.18 µM (active)
same,Potency,[7],1.87 µM (active)
CS(=O)(=O)c1ccc(C(=O)Nc2ccc(Cl)c(-c3ccccn3)c2)c(Cl)c1,viability,[1],129%
same,Potency,[2],1.66 µM (active)
same,Potency,[4],inactive
same,Potency,[5],inactive
CCC(C)n1ncn(-c2ccc(N3CCN(c4ccc(OC[C@H]5CO[C@](Cn6cncn6)(c6ccc(Cl)cc6Cl)O5)cc4)CC3)cc2)c1=O (some centres undefined),Potency,[1],14.8 µM (active)
same,Potency,[2],inactive
same,Potency,[9],inactive
same,Potency,[4],3.32 µM (active)
same,Potency,[5],4.69 µM (active)
Clc1cccc(Cl)c1NC1=NCCN1,Potency,[8],inactive
same,Potency,[6],inactive
same,Potency,[2],inactive
same,Potency,[3],5.26 µM (active)
same,Potency,[5],inactive
O=C(Nc1nc2ccccc2n1CCN1CCOCC1)c1cccc([N+](=O)[O-])c1,Potency,[8],14.8 µM (active)
same,Potency,[6],1.32 µM (active)
same,Potency,[2],4.18 µM (active)
same,Potency,[9],1.05 µM (active)
same,Potency,[7],1.87 µM (active)
same,Potency,[5],inactive
CCOc1cc(C=C2C(=O)N(c3ccccc3)N=C2C)cc(Cl)c1OCC(=O)OC,viability,[1],106%
same,Potency,[7],16.6 µM (active)
same,Potency,[4],inactive
same,Potency,[5],inactive
Cc1c(C)c2c(c(C)c1O)CCC(C)(COc1ccc(CC3SC(=O)NC3=O)cc1)O2 (centres undefined),viability,[1],114%
same,Potency,[2],inactive
same,Potency,[3],inactive
same,Potency,[9],20.9 µM (active)
same,Potency,[7],20.9 µM (active)
same,Potency,[4],inactive
same,Potency,[5],inactive
CCCCNc1cc(C(=O)O)cc(S(N)(=O)=O)c1Oc1ccccc1,viability,[1],158%
same,Potency,[2],inactive
same,Potency,[3],inactive
same,Potency,[9],inactive
same,Potency,[7],inactive
same,Potency,[4],inactive
same,Potency,[5],inactive
Cc1[nH]c(=O)c(C#N)cc1-c1ccc2nccn2c1,Potency,[8],inactive
same,Potency,[6],inactive
same,Potency,[2],inactive
same,Potency,[7],2.64 µM (active)
same,Potency,[4],inactive
same,Potency,[5],inactive
O=C(C1CC1)N1CC[C@@H](Cn2c(-c3ccc(-c4ccc5occc5c4)cc3)nc3cnccc32)C1,viability,[1],107%
same,Potency,[2],16.6 µM (active)
same,Potency,[4],inactive
same,Potency,[5],20.9 µM (active)
O=C(Nc1cccnc1)N1CCC(Cc2cccc(Oc3ccc(C(F)(F)F)cn3)c2)CC1,Potency,[8],18.7 µM (active)
same,Potency,[6],14.8 µM (active)
same,Potency,[3],10.5 µM (active)
same,Potency,[9],16.6 µM (active)
same,Potency,[7],14.8 µM (active)
same,Potency,[5],inactive
CC1(C)SCCN(S(=O)(=O)c2ccc(OCC#CCO)cc2)[C@@H]1C(=O)NO,Potency,[1],0.118 µM (active)
same,Potency,[2],inactive
same,Potency,[9],inactive
same,Potency,[4],inactive
same,Potency,[5],inactive
Nc1cccc(S(=O)(=O)N2CCCN(S(=O)(=O)c3ccc4c(c3)OCCO4)CC2)c1,viability,[1],103%
same,Potency,[2],7.43 µM (active)
same,Potency,[3],8.33 µM (active)
same,Potency,[5],inactive
Cc1ccc(-n2nc(C(C)(C)C)cc2NC(=O)Nc2ccc(OCCN3CCOCC3)c3ccccc23)cc1,Potency,[8],23.5 µM (active)
same,Potency,[6],3.32 µM (active)
same,Potency,[3],10.5 µM (active)
same,Potency,[10],4.18 µM (active)
same,Potency,[9],16.6 µM (active)
same,Potency,[7],23.5 µM (active)
same,Potency,[5],inactive
C[C@H](NC(=O)Cc1cc(F)cc(F)c1)C(=O)N[C@@H]1C(=O)N(C)c2ccccc2-c2ccccc21,Potency,[8],16.6 µM (active)
same,Potency,[6],4.69 µM (active)
same,Potency,[3],inactive
COc1ccc(-c2c(-c3ccc(O)cc3O)n[nH]c2C)cc1,viability,[1],137%
same,Potency,[3],34 µM (active)
same,Potency,[4],inactive
same,Potency,[5],inactive
O=c1ncn2nc(Sc3ccc(F)cc3F)ccc2c1-c1c(Cl)cccc1Cl,Potency,[8],20.9 µM (active)
same,Potency,[6],13.2 µM (active)
same,Potency,[3],9.35 µM (active)
same,Potency,[9],3.72 µM (active)
same,Potency,[7],13.2 µM (active)
same,Potency,[4],inactive
CN(C)c1ccc(Nc2nc(N)n(C(=O)c3c(F)cccc3F)n2)cc1,Potency,[8],18.7 µM (active)
same,Potency,[6],3.72 µM (active)
same,Potency,[2],0.935 µM (active)
same,Potency,[3],16.6 µM (active)
same,Potency,[9],5.9 µM (active)
same,Potency,[7],13.2 µM (active)
same,Potency,[4],inactive
NC(=O)c1cnccn1,viability,[1],112%
same,Potency,[2],inactive
same,Potency,[9],inactive
same,Potency,[7],inactive
same,Potency,[4],inactive
same,Potency,[5],inactive
Cc1ccc(N(CC2=NCCN2)c2cccc(O)c2)cc1,Potency,[1],29.6 µM (active)
same,Potency,[3],inactive
same,Potency,[7],inactive
COc1cc(Oc2ccnc3cc(OC)c(OC)cc23)ccc1NC(=O)NC(C)c1nccs1 (centres undefined),Potency,[10],inactive
COc1ccc2nc(S(=O)Cc3ncc(C)c(OC)c3C)[nH]c2c1 (centres undefined),viability (% of DMSO control),[10],120% (active)

# Reference: PubChem BioAssay (NCATS)
